# KLF5 inh: kruppel-like factor 5 inhibition; DLD-1 KLF5 promoter-luciferase reporter, luminescence; inhibition, % at 5 µM; 0.23% of 290,000 active; AID 1700;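 active means inhibition above a per-plate limit of that plate's mean compound inhibition plus 3 SD, cut at about 60% in these data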;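 further: higher means less KLF5 promoter-driven luciferase light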
# Ba/F3 V617F tox: reduce viability of Ba/F3 cells dependent on JAK2V617F. 1.1% of 220,000 active. inhibition, % at 5.6 µM. AID 1446. Ba/F3 EpoR-JAK2V617F viability, ATP luminescence;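 active means inhibition above the campaign mean plus 3 SD over all tested compounds, cut at about 24% in these data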;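 further: cytokine-independent growth of Ba/F3 cells driven by EpoR plus mutant JAK2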
# BaF3 parental: reduces parental Ba/F3 cell viability, JAK2V617F counter-screen; 1.1% of 220,000 active; AID 1486; CellTiter-Glo ATP luminescence; inhibition, % at 5.6 µM;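 active means inhibition above a per-campaign cutoff, the mean inhibition of all tested compounds plus 3 SD, cut at about 27% in these data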
# IEC-6 tox: kills IEC-6 intestinal cells in KLF5 counter-screen. AID 1825. 0.78% of 290,000 active. inhibition, % at 5 µM. IEC-6 cytotoxicity, luminescence viability; in the data active means inhibition above about 22%
# APP transl inh: APP translation inhibition; SH-SY5Y APP 5'UTR-luciferase reporter, luminescence; inhibition, % at 2 µM; 0.82% of 190,000 active; AID 1285;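 active means inhibition above a set limit, derived from the sample mean plus 3 SD, cut at about 45% in these data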
# BaF3 parental 2: parental Ba/F3 viability inhibition for JAK2V617F counter-screen | shares compounds with Ba/F3 V617F tox | CellTiter-Glo luminescence; cells kept alive by added IL-3 | inhibition, % at 5.6 µM | 31% of 580 active | AID 1520;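 active means cell growth inhibition above the hit limit set in the earlier mutant JAK2 cell screen, cut at about 27% in these data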
# JAK2V617F confrm: Ba/F3 EpoR-JAK2V617F viability loss, confirmation; CellTiter-Glo luminescence; inhibition, % at 5.6 µM; shares compounds with Ba/F3 V617F tox; AID 1521; 66% of 580 active;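 active means mean inhibition above the hit cutoff derived in the earlier primary screen, cut at about 25% in these data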;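 further: higher means lower luminescence from reduced cell ATP and viability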
# Numbers stand for hits; i = inactive; nt = no result shown. Rows were chosen to be rich in hits. Some 1.8% of all compounds tested hit in one or more screens of this group.
SMILES,KLF5 inh,Ba/F3 V617F tox,BaF3 parental,IEC-6 tox,APP transl inh,BaF3 parental 2,JAK2V617F confrm
Cc1c(Cl)ccc2c(C(=O)NCCN3CCCCC3)cc(-c3ccccn3)nc12,i,i,i,i,i,nt,nt
FC(F)(F)c1cccc(Cn2c3[n+](c4ccc(C(F)(F)F)cc42)CCCCC3)c1,i,i,i,i,i,nt,nt
COCCNC(=O)CN(C(=O)c1ccc(N2CCCC2)nc1)c1ccccc1,i,63.6,i,i,i,i,i
COc1ccc(N2C(=O)c3ccccc3C2=O)cc1,i,i,i,i,i,nt,nt
Nc1[nH]n(-c2ccccc2)c(=O)c1N=Nc1ccc2c(c1)OCO2,i,27.0,i,i,nt,57.3,44.1
O=C(NCCCCCCNC(=O)c1ccc(Br)s1)c1ccc(Br)s1,i,37.1,i,i,i,i,i
CN(C)CCC#CC(O)(c1ccccc1)c1ccccc1,i,i,i,i,i,nt,nt
N#CC1(c2ccccc2)CCCN1C(=O)c1ccc(Br)cc1 (stereo not drawn),i,i,i,i,i,nt,nt
CC(C)(C)/C(O)=C/c1nc2cc(Cl)ccc2oc1=O,i,36.9,i,i,nt,i,78.3
CCCC(=O)Nc1ccc(Cl)c(NC(=O)c2cccnc2)c1,i,60.1,i,i,i,i,i
O=C(c1ccccc1)N1N=C(c2ccccc2)CC1(O)C(F)(F)F (stereo not drawn),i,nt,nt,i,nt,nt,nt
Cc1nc2c(=O)n(C)c(=O)n(C)c2nc1Cl,i,38.8,i,i,45.5,i,61.6
Cc1ccc(Nc2nc(-c3ccc(O)c(O)c3)cs2)nc1,i,92.1,i,i,i,95.5,98.5
O=C(c1ccco1)N(Cc1cc2ccccc2[nH]c1=O)CC1CCCO1 (stereo not drawn),i,68.5,i,i,i,i,i
COc1cccc(C(=O)Nc2sc3c(c2C(=O)O)CCCC3)c1,i,nt,nt,i,nt,nt,nt
O=C(COC(=O)c1ccncc1)Nc1cc(Cl)ccc1Cl,i,44.9,i,i,i,i,i
CCOC(=O)N1CCN(Cc2nc3cc(NC(=O)CC)ccc3n2C)CC1,i,nt,nt,i,nt,nt,nt
CC(C)C[C@H](NC(=O)OC(C)(C)C)c1nnc(SCC(=O)Nc2ccc(Br)cc2)o1,i,99.3,i,i,i,i,i
CCOn1c(-n2nc(C)cc2C)nc2ccccc2c1=O,i,i,i,i,i,nt,nt
Fc1ccc(N2CCN(Cc3ccccn3)CC2)cc1,i,63.2,i,i,i,i,i
CCN(CC)c1ccc(/C=N/Nc2nc3ccccc3[nH]2)cc1,i,49.8,i,41.1,i,i,64.3
Cc1ccc(S(=O)(=O)N(CCCN2CCCC2=O)Cc2cc3c(C)ccc(C)c3[nH]c2=O)cc1,i,61.6,i,i,i,i,i
CCOc1ccc(Cl)cc1S(=O)(=O)N1CCC(C(=O)NCc2ccncc2)CC1,i,nt,nt,i,nt,nt,nt
COc1cccc(/C=N/Nc2nc3ccccc3[nH]2)c1O,i,77.2,i,i,nt,59.0,88.8
NC(=O)/C(=N\OC(=O)c1ccco1)c1nc(-c2ccc(Br)cc2)cs1,i,31.2,i,i,i,i,30.7
SMILES,KLF5 inh,Ba/F3 V617F tox,BaF3 parental,IEC-6 tox,APP transl inh,BaF3 parental 2,JAK2V617F confrm
Nc1ccc(Nc2nc(-c3cc4ccccc4oc3=O)cs2)cc1,i,84.1,i,i,i,77.4,99.3
COc1ccc(C(=O)COc2ccc3c(C)cc(=O)oc3c2)cc1,i,nt,nt,i,nt,nt,nt
CCOc1cc(C#N)c(NC(=O)c2ccco2)cc1OCC,i,39.1,i,i,i,i,23.6
COc1ccc(-c2csc(NC(=S)NC(=O)/C=C/c3ccco3)n2)cc1Br,i,i,i,i,nt,nt,nt
CC(C)(C)NC(=O)/C(=C/c1ccco1)c1ccccc1,i,i,i,i,i,nt,nt
COC1(OC)C(/C=C/c2ccc(C)cc2)C(C#N)(C#N)C1(OC)OC (stereo not drawn),i,36.7,i,i,i,i,50.3
CC/C(=C/c1sc2ccccc2[n+]1CC)SC,i,i,i,i,i,nt,nt
Cc1ccc(CNCC(=O)Nc2ccc(N3CCOCC3)cc2)cc1,i,i,i,i,nt,nt,nt
COc1ccc(-n2cnc3ccccc3c2=O)c([N+](=O)[O-])c1,i,nt,nt,i,nt,nt,nt
COc1cccc(/C=N/Nc2ncnc3scc(-c4ccccc4)c23)c1O,79.8,40.6,i,i,89.4,92.4,97.7
CCN1CCN(Cc2ccc(C(=O)Nc3ccc(C)c(NCc4cnc(NC(=O)OC)cn4)c3)cc2C(F)(F)F)CC1,i,nt,nt,i,nt,nt,nt

# Screening data (PubChem BioAssay)
